Rtt109 Vps75 = C. albicans Rtt109 histone acetyltransferase inhibition; Q5AAJ8; purified Rtt109/Vps75, ThioGlo CoA-SH fluorescence, 4 h; inhibition, % at 34.9 µM; hit rate 0.16% among 330,000; AID 540336;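 active = inhibition of at least 50% in every replicate; inconclusive = best replicate reaches 50% inhibition but some replicates fall short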
Target sequence (Q5AAJ8 whole entry, looked up): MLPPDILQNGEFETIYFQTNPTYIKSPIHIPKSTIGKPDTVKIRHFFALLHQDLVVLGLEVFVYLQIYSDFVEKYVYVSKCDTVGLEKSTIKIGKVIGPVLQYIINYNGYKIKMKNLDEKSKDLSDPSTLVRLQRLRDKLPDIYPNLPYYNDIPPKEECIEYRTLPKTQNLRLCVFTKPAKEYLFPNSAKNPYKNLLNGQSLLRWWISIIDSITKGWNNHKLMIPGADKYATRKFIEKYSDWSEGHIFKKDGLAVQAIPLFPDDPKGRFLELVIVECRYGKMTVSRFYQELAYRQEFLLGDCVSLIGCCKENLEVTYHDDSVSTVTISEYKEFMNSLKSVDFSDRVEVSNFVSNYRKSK
WT yeast gro inh = growth inhibition of WT yeast, mitochondrial fusion screen. mitochondrial fusion phenotypic screen, WT strain. inhibition, % at 10 µM. hit rate 2.1% among 190,000; in the data active = inhibition above about 58%; tested in S. cerevisiae
TPT1 inh = blocks Candida albicans tRNA 2'-phosphotransferase. AID 1962. recombinant caTPT1, FP RNA substrate dephosphorylation. inhibition, % at 5 µM. hit rate 0.81% among 300,000;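 active = inhibition above the mean of all tested compounds plus 3 SD, set per screening campaign, cut at about 24% in these data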
SKKanGAS inh = blocks kanamycin growth of S. pyogenes SKKanGAS strain. BacTiter-Glo, 6 h. inhibition, % at 7.5 µM. hit rate 1.3% among 300,000. AID 1662;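 active = mean replicate score, as percent of positive control median, at least 50; inconclusive = mean below 50 but one replicate at or above 50; inactive = mean and every replicate below 50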;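 note: strain carries kanamycin resistance gene driven by streptokinase promoter and grows in 40 µg/ml kanamycin; loss of luminescence reflects streptokinase promoter inhibition or plain growth inhibition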
PHOSPHO1 block = blocks human PHOSPHO1 phosphatase activity | hit rate 1.1% among 290,000 | Q8TCT1 | recombinant PHOSPHO1, absorbance phosphatase assay | inhibition, % at 13.3 µM; in the data active = inhibition above about 60%
Platelet DG rel = platelet dense granule release activity. human platelet-rich plasma, SFLLRN dense granule ATP release, luminescence. inhibition, %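 (compounds screened at 7.5 µM in platelet-rich plasma)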. hit rate 0.22% among 300,000. AID 1663;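 active = mean replicate score, as percent of positive control, at or above 50; inconclusive = mean below 50 but at least one replicate at or above 50; inactive = mean and every replicate below 50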
Of the large screens only hits and unclear results are named; the others gave an inactive call. Shown are actives, neighbours in structure and some others; about 3.9% of the full set was active somewhere.

N=c1c(C(=O)NCc2ccco2)cc2c(=O)n3ccccc3nc2n1Cc1ccc(Cl)cc1	WT yeast gro inh 74
CC(C)[C@H](NC(=O)c1ccc(F)cc1)C(=O)N(C)Cc1cccs1	none (no result: WT yeast gro inh, TPT1 inh, SKKanGAS inh, PHOSPHO1 block, Platelet DG rel)
CCOC(=O)c1cc2c(ccn2C)n1Cc1cc(C)ccc1C	WT yeast gro inh 67.2
O=C(O)c1ccc(OCCN2CCCC2=O)cc1	none (no result: WT yeast gro inh, PHOSPHO1 block)
O=c1cc2oc3cc(O)c(O)cc3c(-c3ccccc3O)c-2cc1O	none (no result: WT yeast gro inh, TPT1 inh, SKKanGAS inh, Platelet DG rel)
CCn1c(C)nc2cc(-c3nc4n(n3)Cc3ccccc3-4)ccc21	SKKanGAS inh 65, Platelet DG rel 97
CCCN1/C(=C(\C#N)C2=NS(=O)(=O)c3ccccc32)N(C)c2ccccc21	none (no result: WT yeast gro inh, TPT1 inh, SKKanGAS inh, PHOSPHO1 block, Platelet DG rel)
O=C1/C(=C\c2ccncc2)CCc2ccccc21	none (no result: WT yeast gro inh, PHOSPHO1 block)
CN(Cc1ccccc1)C(=O)COC(=O)c1cc2ccccc2oc1=O	none (no result: WT yeast gro inh, TPT1 inh, SKKanGAS inh, PHOSPHO1 block, Platelet DG rel)
O=C(COc1ccccc1-c1ccccc1)N/N=C/c1ccncc1	none
COc1ccc(-c2nnc(-c3cccs3)o2)cc1OC	none
O=C(Nc1ccc(F)cc1)c1nc2c(nnn2Cc2cccc3ccccc23)c(=O)[nH]1	SKKanGAS inh 62 (no result: WT yeast gro inh)
CCOC(=O)c1ccc(NC(=O)c2nc(S(=O)(=O)Cc3ccccc3)ncc2Cl)cc1	SKKanGAS inh 82 (no result: WT yeast gro inh)
Cc1cccc(C(=O)NCc2nnc(SCC(=O)Nc3nncs3)n2C)c1	none (no result: WT yeast gro inh)
O=C(OCC(=O)N1CCN(C(=O)c2ccco2)CC1)c1cc(F)c(F)cc1Cl	none (no result: WT yeast gro inh, TPT1 inh, SKKanGAS inh, PHOSPHO1 block, Platelet DG rel)
N#Cc1c(N)n(CCNC(=O)c2ccccc2)c2nc3ccccc3nc12	none
CCCCC(=O)Nc1nc(C)c(-c2csc(Nc3ccccc3OC)n2)s1	PHOSPHO1 block 93.8
Cc1[nH]c2ccc(F)cc2c1CCN(Cc1ccco1)C(=S)NC(C)(C)C	WT yeast gro inh 66.8
O=C(Oc1ccc(NC2=NS(=O)(=O)c3ccccc32)cc1)c1cccnc1	SKKanGAS inh 59
COc1ccccc1-c1nc2c3ccccc3nc(=S)n2[nH]1	none (no result: WT yeast gro inh)
Cc1oc(-c2ccc(F)cc2)cc1-c1nn2c(-c3ccoc3C)nnc2s1	PHOSPHO1 block 98 (no result: WT yeast gro inh)
Cn1c(CNC(=O)CNC(=O)c2ccc(F)cc2)cc(=O)n(C)c1=O	SKKanGAS inh 56 (no result: WT yeast gro inh)
COc1ccc(OCC(=O)NC(=S)Nc2ccc(N3CCOCC3)c(Cl)c2)cc1	SKKanGAS inh 68
COC(=O)c1ccc(NC(=O)Nc2ccc(F)cc2)cc1	none
COc1ccc(NC(C)C(=O)N/N=C/c2cc(Br)ccc2OC)cc1 (centres undefined)	none
Oc1ccccc1N=Cc1sc2ccccc2c1Cl	none
COc1ccccc1N(CC(=O)Nc1ccccc1C(F)(F)F)S(=O)(=O)c1cccs1	none (no result: WT yeast gro inh, TPT1 inh, SKKanGAS inh, PHOSPHO1 block, Platelet DG rel)
O=[N+]([O-])c1ccc2nc(CCCO)[nH]c2c1	none
CCCCCOc1ccc(C(=O)CCC(=O)NC(C)c2ccc(S(N)(=O)=O)cc2)cc1 (centres undefined)	none (no result: WT yeast gro inh, TPT1 inh, SKKanGAS inh, PHOSPHO1 block, Platelet DG rel)
CCN(CC)c1ccc(Nc2nc(-c3cccnc3)cs2)cc1	none (no result: WT yeast gro inh)
Cc1ccsc1/C=N/NC(=O)C1C(=O)NCC1c1ccccc1 (centres undefined)	none (no result: Rtt109 Vps75, WT yeast gro inh)
CC1CC(C)CN(C2CCN(Cc3cccnc3)CC2)C1 (centres undefined)	WT yeast gro inh 63
O=C(/C=C/Nc1ccc(Br)cc1F)c1ccco1	Platelet DG rel 65
O=C(Nc1nc(-c2ccco2)cs1)c1ccccc1	PHOSPHO1 block 88.5
CSc1cccc(NC(=O)/C=C/c2cccc(Cl)c2)c1	WT yeast gro inh 83
COC(=O)[C@@H]1[C@@H](C#N)C2(c3ccccc3-c3ccccc32)N(c2ccc(Cl)cc2)N1C#N	WT yeast gro inh 74, SKKanGAS inh inconclusive (no result: Platelet DG rel)
Cn1c(CSc2nc3ccccc3s2)nnc1SCC(=O)NCc1ccccn1	none
CCCCCCC(=O)Nc1nc(C)c(-c2csc(Nc3cc(OC)ccc3OC)n2)s1	PHOSPHO1 block 76.8
CC(C)n1cc(CN2CCC(Oc3ccc(C(=O)N4CCCCC4)cc3)CC2)cn1	none (no result: WT yeast gro inh, TPT1 inh)
C[C@@H](CN1C(=O)C(=O)NC[C@@H]1C)NC(=O)CC12CC3CC(CC(C3)C1)C2	none (no result: WT yeast gro inh)
COc1ccc(Cc2nc3ccc(S(=O)(=O)N4CCOCC4)cc3[nH]2)cc1OC	none
O=C(CNC(=O)c1cc(Cl)nc2ccccc12)Nc1ccccc1Br	none (no result: WT yeast gro inh, TPT1 inh, SKKanGAS inh, PHOSPHO1 block, Platelet DG rel)

Bioassay records (PubChem BioAssay)
